Several values for one entry are separate records, joined by “and”; a condition that tells them apart may be missing. Equal entries are not always repeated. Inconclusive results are not listed. Entries that show only a call come without a potency. Some compounds were tested as several samples or in several runs, with calls that do not always agree. Activity calls are given as the source filed them. Calls come from the whole dose curve; as a rule, active = well fitted cell-killing curve with a large enough effect in the repeat runs; inconclusive = weak or mixed curves; inactive = flat fitted curve, though single readings scatter.
assay: qHTS assay to identify small molecule antagonists of the estrogen receptor beta (ER-beta) signaling pathway - cell viability counter screen (AID 1259382); settings: ER-beta-UAS-bla HEK293T viability, CellTiter-Glo luminescence, 16 h; series mostly up to 92.4 µM; activity change, negative = cytotoxicity: at the top concentration; note: nearly all actives have a fitted effect of over 55% in size
Excerpt: U.S. Tox21 Program National Center for Advancing Translational Sciences [NCATS] NIH Chemical Genomics Center [NCGC] U.S. Environmental Protection Agency [EPA] National Institutes of Environmental Health Sciences [NIEHS] National Toxicology Program [NTP] U.S. Food and Drug Administration [FDA] Tox21 Assay Overview: Estrogen receptor (ER), a nuclear hormone receptor, plays an important role in development, metabolic homeostasis and reproduction. Two subtypes of ER, ER-alpha and ER-beta, have similar expression patterns with some uniqueness in both types. Endocrine disrupting chemicals (EDCs) and their interactions with steroid hormone receptors like ER causes disruption of normal endocrine function. To identify the compounds that inhibit ER signaling, an ER-beta-UAS-bla GripTite cell line (Life Technologies, Madison, WI, USA) containing a beta-lactamase reporter gene under the control of an UAS response element was used to screen Tox21 10K compound library. The cytotoxicity of the Tox21 compound library against the ER-beta-bla cell line was tested in parallel by measuring the cell viability using CellTiter-Glo assay in the same wells.
Tox21 Assay Protocol Summary: ER-beta-UAS-bla HEK293T cells were dispensed at 2,000 cells/4 uL of assay medium containing 2% charcoal stripped FBS per well into black wall/clear-bottom 1536-well plates using a Multidrop Combi (ThermoFisher Scientific, Waltham, MA) dispenser. After the assay plates were incubated at a 37C and 5% CO2 for 6 hr, 23 nL of compounds dissolved in DMSO, positive controls or DMSO only was transferred to the assay plate by a Pintool station (Kalypsys, San Diego, CA), followed by addition of 1 uL (1nM as final concentration) of 17-beta-estradiol (E2) in assay medium using a Flying Reagent Dispenser (FRD, Aurora Discovery, San Diego, CA). The plates were incubated at 37C and 5% CO2 for 16 hr. Then 1 uL of LiveBLAzer B/G FRET substrate was added using a Flying Reagent Dispenser, the plates were incubated at room temperature for 2 hours, and fluorescence intensity was measured by an Envision plate reader (PerkinElmer, Shelton, CT). For cell viability readout that measures cytotoxicity, 4 uL/well of CellTiter-Glo reagent was added into the assay plates using a FRD. After 30 min incubation at room temperature, the luminescence intensity in the plates was measured using a ViewLux (PerkinElmer) plate reader.
Potency is the fitted concentration of half-maximal effect.

| SMILES | Potency | activity change, negative = cytotoxicity |
| --- | --- | --- |
| CCOS(=O)(=O)OCC | inactive |  |
| N#CCCCCC#N | inactive |  |
| CCCCOC(=O)COC(=O)c1ccccc1C(=O)OCCCC | inactive |  |
| Cn1c(-c2ccccc2)cc(-c2ccccc2)[n+]1C | inactive |  |
| CCOP(=S)(OCC)SCn1c(=O)oc2cc(Cl)ccc21 | inactive |  |
| CC(C)(O)C#N | inactive |  |
| Cc1ccc(N=CN(C)C=Nc2ccc(C)cc2C)c(C)c1 |  | -2.43% [at 42.5 µM] (inactive) |
| O=C1Nc2ccc(Cl)cc2C(c2ccccc2)=NC1O (stereo not given) | inactive |  |
| S=c1[nH]c2ccccc2[nH]1 | inactive |  |
| CCOP(=S)(OCC)SCSC(C)(C)C | inactive |  |
| N#CC(c1ccccc1)c1ccccc1 | inactive |  |
| CCCCOCCOC(C)=O | inactive |  |
| CC(C)=CC1C(C(=O)OCN2C(=O)C3=C(CCCC3)C2=O)C1(C)C (stereo not given) | inactive |  |
| N#Cc1c(Cl)c(Cl)c(Cl)c(C#N)c1Cl | 9.5 µM (active) and 15.4 µM (active) |  |
| O=P(OCCCl)(OCCCl)OCCCl | inactive |  |
| COP(=S)(OC)Oc1ccc(S(=O)(=O)N(C)C)cc1 | inactive |  |
| CC(C)=CC1C(C(=O)OCc2cccc(Oc3ccccc3)c2)C1(C)C (stereo not given) | inactive |  |
| O=C1CCCO1 | inactive |  |
| CC(C)(c1ccccc1)c1ccc(O)cc1 | 68 µM (active) |  |
| N#Cc1nn(-c2c(Cl)cc(C(F)(F)F)cc2Cl)c(N)c1S(=O)C(F)(F)F (stereo not given) | inactive |  |

| SMILES | Potency | activity change, negative = cytotoxicity |
| --- | --- | --- |
| Cc1ccc([N+](=O)[O-])cc1 | inactive |  |
| ClC(Cl)(Cl)c1ccccc1 | inactive |  |
| CC1=C(C(=O)Nc2ccccc2)SCCO1 | inactive |  |
| ClC(Cl)=C(Cl)C(Cl)=C(Cl)Cl | inactive |  |
| O=[N+]([O-])c1ccc(Cl)c([N+](=O)[O-])c1 | 27.7 µM (active) and 27.3 µM (active) |  |
| O=S(=O)(O)C(F)(F)C(F)(F)C(F)(F)C(F)(F)C(F)(F)C(F)(F)C(F)(F)C(F)(F)F | 46.2 µM (active) and inactive |  |
| CC1CC(=O)O1 (stereo not given) | inactive |  |
| CN(C)c1ccccc1 | inactive |  |
| CC(C)(c1ccc(OCC2CO2)cc1)c1ccc(OCC2CO2)cc1 (stereo not given) | 43.8 µM (active) and inactive |  |
| Clc1ccccc1-c1nnc(-c2ccccc2Cl)nn1 | inactive |  |
| CCCCC(C#N)(Cn1cncn1)c1ccc(Cl)cc1 (stereo not given) | inactive |  |
| CCNCC | inactive |  |
| CCC/C=N/O | inactive |  |
| CCN(CC)C(=O)C(C)Oc1cccc2ccccc12 (stereo not given) | inactive |  |
| Nc1ncn[nH]1 | inactive |  |
| COc1ccc(O)c(C(C)(C)C)c1 | inactive |  |
| CC(C)(c1ccccc1)c1ccc(O)c(C(C)(C)c2ccccc2)c1 | 24.1 µM (active) and 30.6 µM (active) |  |
| CC(C)CON=O | inactive |  |
| c1ccc2c(c1)Nc1ccccc1S2 |  | -6.75% [at 42.5 µM] (inactive) |
| ClCC(Cl)CCl | inactive |  |

Reference: PubChem BioAssay (Tox21)
